40 molecules from PubChem BioAssay (NCATS) can be followed below.

Each structure is given as a SMILES string. Several values for one entry are separate records, joined by “and”; a condition that tells them apart may be missing. Equal values may be shown once. Inconclusive results are not listed. Entries that show only a call come without a potency. Activity calls are given as the source filed them. The call rests on the fitted dose curve; in most records, active means well fitted cell-killing curve with a large enough effect; inconclusive means small, poorly fitted or top-dose-only effect; inactive means flat fitted curve, though single readings scatter. Non-standard residues stand in square brackets, D forms with d. Residues, ends and D or L forms follow the SMILES beside them. Peptide text beside a SMILES is read from it. *: point of attachment. Sta = CC(C)C[C@H](N)[C@@H](O)CC(=O)O; Isovaleryl = CC(C)CC(=O)*
Potency means the concentration at half of the fitted maximal effect.

This experiment can be described thus: qHTS of pediatric cancer cell lines to identify multiple opportunities for drug repurposing: Primary screen for DAOY cells (AID 1347090). Further: nearly all actives have a fitted effect of over 55% in size. To be noted: DAOY medulloblastoma viability, CellTiter-Glo luminescence, 48 h; series mostly up to 46 µM. From the text:
Drug repurposing or repositioning has been offered as a strategy for drug development in oncology programs. This approach has special potential for childhood cancers and other rare or orphan diseases, where the expected return on new drug development has been a disincentive to pharmaceuticals.
In this project we exploit the poly-pharmacology of drugs to discover new indications via phenotypic screening of a panel of 19 well-characterized cell lines derived from solid tumors seen in children and adolescents. The goal is to identify approved drugs with previously unrecognized anticancer properties that has the potential to reveal new mechanisms and biological processes involved in carcinogenesis or drug resistance. We employed a titration-based paradigm (quantitative high-throughput screening or qHTS), where all compounds were tested at multiple concentrations for their effect on cell viability. Concentration-response curves (CRCs) were derived directly from the primary screen, and both potency and efficacy values were used to identify compounds with robust bioactivity profiles. We screened the NIH Chemical Genomics Center (NCGC) Pharmaceutical Collection (NPC) and Mechanism Interrogation Plate (MIPE) small molecule collections of approved and investigational compounds against these cell lines; and measured metabolically active cells after 48 hours of compound treatment as a proxy for cell viability.
Assay Submitter: Nathalia J. Martinez, National Center for Advancing Translational Sciences, National Institutes of Health, Rockville, MD, USA; email: natalia.martinez@nih.gov
[1] Shen, M et al. Quantitative high-throughput phenotypic screening of pediatric cancer cell lines identifies multiple opportunities for drug repurposing. Oncotarget 2017 Dec 19;9(4):4758-4772. PMID 29435139.
The cells were obtained from University of North Carolina (UNC), Pediatric Preclinical Testing Program (PPT), and Coriell Institute (CI).
qHTS cell viability assay:
Cells were assayed in growth media at a density of 500-1,000 cells/well. Five microliters of cells were dispensed into 1,536-well, white, solid-bottom, TC-treated plates (Greiner Bio One) using a multidrop dispenser and incubated at 37 degrees C, 5% CO2, under a humidified atmosphere for 5 hours. Twenty-three nanoliters of compounds and controls (neutral control DMSO or positive control bortezomib at final concentration of 2.3 µM) were subsequently transferred by Kalypsys pintool. For primary screens, the MIPE collection was tested at 11-point dilutions (final concentrations range from 0.78 nM to 46 µM) and the NPC collection at 8-point dilutions (final concentrations range from 0.59 nM to 46 µM). Compounds tested in follow-up screens were assayed at 11-point dilutions. Cells were incubated for 48 hours, followed by addition of 3 uL of CellTiter-Glo (Promega). After a 15 min incubation at room temperature, samples were analyzed for luminescence intensity using a ViewLux High-throughput CCD imager equipped with clear filters.
Background: In qHTS, concentration-response curves come from the screen itself.
Regarding `COc1c(O)cc2c(c1O)[C@@H]1O[C@H](CO)[C@@H](O)[C@H](O)[C@H]1OC2=O`, the Potency entry was “inactive”.

Regarding `COCCCN1CCC(NC(=O)c2cc(Cl)c(N)c3c2OCC3)CC1`, the Potency entry was “inactive”.

As to `O=c1oc2cc(O)ccc2s1`, the Potency entry is “inactive”.

Consider `Cc1cc2c(s1)Nc1ccccc1N=C2N1CCN(C)CC1`, for which the Potency result was “inactive”.

On to `Nc1ccc(S(N)(=O)=O)cc1`, for which the Potency result was “inactive”.

For the molecule `Clc1ccc(C(Cn2ccnc2)OCc2ccsc2Cl)c(Cl)c1` (stereo not given), the Potency entry was “inactive”.

With `COc1c2occc2cc2ccc(=O)oc12`, the Potency entry was “inactive”.

Take `CC(C)c1nc(CN(C)C(=O)N[C@H](C(=O)N[C@@H](Cc2ccccc2)C[C@H](O)[C@H](Cc2ccccc2)NC(=O)OCc2cncs2)C(C)C)cs1`: the Potency entry is “inactive”.

Turning to `COc1ccc(C2(C#N)CCC(C(=O)O)CC2)cc1OC1CCCC1` (stereo not given), the Potency entry is “inactive”.

Regarding `CN(C)c1ccc2nc3ccc(=[N+](C)C)cc-3sc2c1`, the Potency was 2.35 µM (active) and 6.68 µM (active).

`C=CCc1cc(OC)c(O)c(C(=O)NCCO)c1`: the Potency result was “inactive”.

For the molecule `Oc1ccc(OCc2ccccc2)cc1`, the Potency entry was “inactive”.

With `COc1ccc2cc([C@H](C)C(=O)O)ccc2c1`, the Potency result was “inactive”.

In the case of `O=c1c(O)c(-c2ccc(O)cc2O)oc2cc(O)cc(O)c12`, the Potency result is “inactive”.

For `CC(C)Oc1ccc2c(=O)c(-c3ccccc3)coc2c1`, the Potency result is “inactive”.

Consider `NS(=O)(=O)c1cc(C(=O)O)c(NCc2ccco2)cc1Cl`, for which the Potency result was “inactive”.

As for `C[C@H](Cn1cnc2c(N)ncnc21)OCP(=O)(O)O`, the Potency result was “inactive”.

Turning to `CN(c1nccc(=O)[nH]1)C1CCN(c2nc3ccccc3n2Cc2ccc(F)cc2)CC1`, the Potency entry was “inactive”.

On to `CCC[C@@H]1C[C@@H](C(=O)N[C@@H]([C@H]2O[C@H](SC)[C@H](O)[C@@H](O)[C@H]2O)[C@@H](C)O)N(C)C1`, for which the Potency entry was “inactive”.

For the molecule `CCCCN(CCCC)CCC(O)c1cc2c(Cl)cc(Cl)cc2c2cc(C(F)(F)F)ccc12` (stereo not given), the Potency result is “inactive”.

As to `CC(C)CC(=O)N[C@H](C(=O)N[C@H](C(=O)N[C@@H](CC(C)C)[C@@H](O)CC(=O)N[C@@H](C)C(=O)N[C@@H](CC(C)C)[C@@H](O)CC(=O)O)C(C)C)C(C)C` (Isovaleryl-VV[Sta]A[Sta]-OH), the Potency result was “inactive”.

Consider `CCCCc1ccc2nc(NC(=O)OC)[nH]c2c1`, for which the Potency is 26.6 nM (active).

For the molecule `CC(C)C[C@H](NC(=O)[C@H](Cc1ccccc1)NC(=O)c1cnccn1)B(O)O`, the Potency was 29.6 nM (active).

Take `CN(C)C(=O)COC(=O)Cc1ccc(OC(=O)c2ccc(N=C(N)N)cc2)cc1`: the Potency entry was “inactive”.

Take `CCCS(=O)c1ccc2nc(NC(=O)OC)[nH]c2c1` (stereo not given): the Potency is 26.6 µM (active) and 23.5 µM (active).

For `COc1cc(C(C)=O)ccc1OCCCN1CCC(c2noc3cc(F)ccc23)CC1`, the Potency result was “inactive”.

On to `CC(C)c1ccc2oc3nc(N)c(C(=O)O)cc3c(=O)c2c1`, for which the Potency result is “inactive”.

On to `CCCCC(CC)COC(=O)C(C#N)=C(c1ccccc1)c1ccccc1` (stereo not given), for which the Potency entry was “inactive”.

Turning to `O=c1c(O)c(-c2cc(O)c(O)c(O)c2)oc2cc(O)cc(O)c12`, the Potency entry is “inactive”.

Consider `CCCCCCCCCCCCCCCCCCCCCCO`, for which the Potency entry is “inactive”.

Take `Cc1cc(=O)oc2cc(O)ccc12`: the Potency result was “inactive”.

As for `Cc1nc2n(c(=O)c1CCN1CCC(c3noc4cc(F)ccc34)CC1)CCCC2`, the Potency entry is “inactive”.

As to `CCOc1cc(CC(=O)N[C@@H](CC(C)C)c2ccccc2N2CCCCC2)ccc1C(=O)O`, the Potency result is “inactive”.

`CNC[C@@H](O)[C@@H](O)[C@H](O)[C@H](O)CO`: the Potency entry is “inactive”.

Take `CN1CCC(=C2c3ccccc3CCc3sccc32)CC1`: the Potency result is “inactive”.

In the case of `COC(=O)[C@H](Cc1ccccc1)NC(=O)[C@@H](N)CC(=O)O` (H-Asp-Phe-OMe), the Potency entry is “inactive”.

Turning to `O=C(O)c1cccc(-c2noc(-c3ccccc3F)n2)c1`, the Potency result was “inactive”.

On to `Clc1ccc(C(Cn2ccnc2)OCc2c(Cl)cccc2Cl)c(Cl)c1` (stereo not given), for which the Potency result is “inactive”.

For `N=C(N)c1ccc2cc(OC(=O)c3ccc(N=C(N)N)cc3)ccc2c1`, the Potency result was “inactive”.

Take `O=C(O)c1cccnc1Nc1cccc(C(F)(F)F)c1`: the Potency entry was “inactive”.
